Results: PubChem BioAssay
Values without a mark were called inactive. No rule for the calls is given here.

system: Aerobactin synthetase IucA (Klebsiella pneumoniae hvKP1); assay: Biochemical IucA enzyme inhibition primary screen of the Spectrum library (AID 1346200); settings: malachite green pyrophosphate, A620, at 8 µM, hits give low values;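 also: 100% = wells without compound and 0% = wells lacking enzyme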

In order of falling activity remaining:
1. CCN1CCN(C(=O)NC(C(=O)NC2C(=O)N3C(C(=O)O)=C(CSc4nnnn4C)CSC23)c2ccc(O)cc2)C(=O)C1=O (stereo not drawn)  125%
2. CC(C)=CC1C(C(=O)O)C1(C)C (stereo not drawn)  121%
3. COc1cc(-c2coc3cc(OC)c(OC)c(OC)c3c2=O)cc(OC)c1OC  121%
4. COC(=O)C1=C(C)NC(C)=C(C(=O)OCC(C)C)C1c1ccccc1[N+](=O)[O-] (stereo not drawn)  118%
5. COc1cc2c(cc1OC)C1Cc3ccc(OC)c(OC)c3CN1CC2 (stereo not drawn)  118%
6. CN(C)CCOC(c1ccccc1)c1ccccc1 (tested in a mixture with another compound)  117%
7. CC(=O)Oc1cc(OC(C)=O)c2c(c1)O[C@H](c1ccc(OC(C)=O)c(OC(C)=O)c1)[C@H](OC(C)=O)C2  108%
8. O=C(Nc1ccccc1)Nc1ccccc1  103%
9. CC(=O)O[C@]1(C(C)=O)CCC2C3C=C(Cl)C4=CC(=O)[C@@H]5C[C@@H]5[C@]4(C)C3CC[C@@]21C (stereo partly drawn)  101%
10. O=c1cc(-c2ccc(O)cc2)oc2cc(O[C@@H]3O[C@H](CO)[C@@H](O)[C@H](O)[C@H]3O)cc(O)c12  101%
11. CN(C(=O)C(Cl)Cl)c1ccc(OC(=O)c2ccco2)cc1  96.4%
12. COc1ccc(C(=O)O)c(O)c1OC  93.8%
13. CC1(C)O[C@@H]2CC3C4CCC5=CC(=O)CCC5(C)C4(F)C(O)CC3(C)[C@]2(C(=O)CCl)O1 (stereo partly drawn)  93.6%
